Measured values: PubChem BioAssay
Unmarked numbers belong to inactive results. Active and inactive are the calls of the source. Cut-off read from the data, not from the text of the source, unless noted: active = inhibition above about 44%; inactive = the rest.

Legend:
[1] = biological target: Nuclear receptor coactivator 3 (Homo sapiens) (UniProt Q9Y6Q9); assay: NCOA3 GAL4-fusion reporter inhibition – cell-based, luminescence, quadruplicate, confirmation (AID 588792;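 active = mean inhibition over 43.08%, the solvent-only control mean plus 3 SD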;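 note: 0% = DMSO treated cells and 100% = gossypol at 36 µM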); conditions: HEK293 GAL4-SRC3 luciferase reporter, at 3.6 µM, stronger effect = higher value
[2] = tested on: transactivating tegument protein VP16 (Human herpesvirus 1), Gal4-VP16 luciferase reporter; assay: repression of VP16-driven luciferase reporter – cell-based, luminescence, high throughput, counter-screen for SRC3 inhibitor project (AID 588794; in the data active = inhibition above about 30%); conditions: mammalian cells, at 3.6 µM, stronger effect = higher value
[3] = biological target: Nuclear receptor coactivator 1 (Homo sapiens) (UniProt Q15788); assay: NCOA1 GAL4-fusion reporter inhibition – cell-based, luminescence, quadruplicate, confirmation (AID 588820;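 active = mean inhibition above 46.68%, the untreated control wells mean plus 3 SD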;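 note: 0% = DMSO wells and 100% = gossypol 36 µM treated wells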); conditions: HEK293 GAL4-SRC1 luciferase reporter, at 3.6 µM, stronger effect = higher value
[4] = repression of VP16-driven luciferase reporter – cell-based, luminescence, high throughput, counter-screen for SRC1 inhibitor project (AID 588824; in the data active = inhibition above about 25%); conditions: cell-based VP16 transactivation luciferase luminescence; at 3.6 µM; stronger effect = higher value
[5] = StAR promoter reporter inhibitors, counter-screen for LRH-1 inverse agonist project, cell-based, luminescence, high throughput (AID 651611; in the data active = inhibition above about 28%); conditions: StAR promoter luciferase reporter counterscreen, at 3.6 µM, stronger effect = higher value
[6] = biological target: Nuclear receptor subfamily 5 group A member 2 (Homo sapiens) (UniProt O00482); assay: NR5A2 activity suppression in reporter cells – cell-based, luminescence, confirmation (AID 651613; in the data active = inhibition above about 42%;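 note: HEK293T cells co-transfected with LRH-1 and StAR promoter luciferase reporter; 0% = vehicle wells and 100% = parental cells lacking receptor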); conditions: cell-based LRH-1 luciferase reporter, inverse agonism; at 3.6 µM; stronger effect = higher value
[7] = biological target: Steroidogenic factor 1 (Homo sapiens) (UniProt Q13285); assay: inverse agonism at SF1 nuclear receptor – cell-based, luminescence, high throughput, counter-screen for LRH-1 inverse agonist project (AID 651614); conditions: cell-based SF1 luciferase reporter, at 3.6 µM, stronger effect = higher value;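 note: cells cotransfected with StAR promoter reporter and SF1 expression vector; 0% = vehicle on cells with receptor and 100% = vehicle on cells lacking receptor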
[8] = compounds suppressing VP16-driven luciferase signal – cell-based, luminescence, high throughput, counter-screen for LRH-1 inverse agonist project (AID 651615; in the data active = inhibition above about 33%); conditions: Gal4-VP16 luciferase reporter cells, at 3.6 µM, stronger effect = higher value

Sequence of Steroidogenic factor 1 (Homo sapiens) (Q13285 whole entry, looked up, the tested form may be a part): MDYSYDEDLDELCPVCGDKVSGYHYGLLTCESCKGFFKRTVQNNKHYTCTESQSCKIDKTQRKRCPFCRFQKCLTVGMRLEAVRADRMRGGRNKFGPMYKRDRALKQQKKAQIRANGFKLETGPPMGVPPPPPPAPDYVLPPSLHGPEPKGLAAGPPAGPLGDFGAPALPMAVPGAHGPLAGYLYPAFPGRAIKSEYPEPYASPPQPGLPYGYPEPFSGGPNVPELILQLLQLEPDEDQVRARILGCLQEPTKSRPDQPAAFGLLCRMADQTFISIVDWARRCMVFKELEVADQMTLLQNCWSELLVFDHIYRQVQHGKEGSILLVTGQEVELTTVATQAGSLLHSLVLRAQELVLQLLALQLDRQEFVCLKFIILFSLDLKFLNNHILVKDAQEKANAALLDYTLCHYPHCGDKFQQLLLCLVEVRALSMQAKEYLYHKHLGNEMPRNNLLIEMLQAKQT
Sequence of Nuclear receptor coactivator 1 (Homo sapiens) (Q15788 whole entry, looked up, the tested form may be a part): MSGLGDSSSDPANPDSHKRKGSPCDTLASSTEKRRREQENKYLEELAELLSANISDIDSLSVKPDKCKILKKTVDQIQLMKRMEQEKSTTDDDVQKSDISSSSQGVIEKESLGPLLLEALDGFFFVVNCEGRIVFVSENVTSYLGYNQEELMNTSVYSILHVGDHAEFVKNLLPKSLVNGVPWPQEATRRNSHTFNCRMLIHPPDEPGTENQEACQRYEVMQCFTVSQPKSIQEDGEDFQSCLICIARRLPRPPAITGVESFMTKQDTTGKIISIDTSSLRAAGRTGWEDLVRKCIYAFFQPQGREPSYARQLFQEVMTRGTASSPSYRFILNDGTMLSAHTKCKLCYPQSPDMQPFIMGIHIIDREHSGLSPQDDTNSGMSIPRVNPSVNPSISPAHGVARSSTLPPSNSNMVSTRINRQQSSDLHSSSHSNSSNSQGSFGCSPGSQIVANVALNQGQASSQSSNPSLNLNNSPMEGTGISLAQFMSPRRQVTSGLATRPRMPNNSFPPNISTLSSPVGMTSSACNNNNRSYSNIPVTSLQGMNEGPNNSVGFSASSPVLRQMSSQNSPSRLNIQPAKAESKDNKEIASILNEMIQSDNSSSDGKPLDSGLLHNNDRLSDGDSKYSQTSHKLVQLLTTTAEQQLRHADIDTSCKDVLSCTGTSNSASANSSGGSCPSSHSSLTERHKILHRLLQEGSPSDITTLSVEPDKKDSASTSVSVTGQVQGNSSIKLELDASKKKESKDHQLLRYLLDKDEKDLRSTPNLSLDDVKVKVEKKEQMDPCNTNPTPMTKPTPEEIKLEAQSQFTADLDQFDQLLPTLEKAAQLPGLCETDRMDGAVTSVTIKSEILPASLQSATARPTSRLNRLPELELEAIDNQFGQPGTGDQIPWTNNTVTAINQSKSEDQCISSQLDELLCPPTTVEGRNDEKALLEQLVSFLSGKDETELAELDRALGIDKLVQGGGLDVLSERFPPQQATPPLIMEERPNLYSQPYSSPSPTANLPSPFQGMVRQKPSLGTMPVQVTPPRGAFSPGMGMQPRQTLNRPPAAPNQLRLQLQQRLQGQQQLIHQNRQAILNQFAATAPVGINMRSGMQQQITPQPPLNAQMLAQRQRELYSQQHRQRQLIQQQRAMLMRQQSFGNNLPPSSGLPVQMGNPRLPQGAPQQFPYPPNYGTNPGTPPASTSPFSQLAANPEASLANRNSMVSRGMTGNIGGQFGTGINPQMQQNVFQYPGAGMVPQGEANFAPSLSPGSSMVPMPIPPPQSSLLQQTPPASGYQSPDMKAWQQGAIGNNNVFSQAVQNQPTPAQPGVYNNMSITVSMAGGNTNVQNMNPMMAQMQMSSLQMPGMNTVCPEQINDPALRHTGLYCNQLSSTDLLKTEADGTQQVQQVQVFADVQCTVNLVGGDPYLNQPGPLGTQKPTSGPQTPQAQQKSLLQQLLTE
Sequence of Nuclear receptor coactivator 3 (Homo sapiens) (Q9Y6Q9 whole entry, looked up, the tested form may be a part): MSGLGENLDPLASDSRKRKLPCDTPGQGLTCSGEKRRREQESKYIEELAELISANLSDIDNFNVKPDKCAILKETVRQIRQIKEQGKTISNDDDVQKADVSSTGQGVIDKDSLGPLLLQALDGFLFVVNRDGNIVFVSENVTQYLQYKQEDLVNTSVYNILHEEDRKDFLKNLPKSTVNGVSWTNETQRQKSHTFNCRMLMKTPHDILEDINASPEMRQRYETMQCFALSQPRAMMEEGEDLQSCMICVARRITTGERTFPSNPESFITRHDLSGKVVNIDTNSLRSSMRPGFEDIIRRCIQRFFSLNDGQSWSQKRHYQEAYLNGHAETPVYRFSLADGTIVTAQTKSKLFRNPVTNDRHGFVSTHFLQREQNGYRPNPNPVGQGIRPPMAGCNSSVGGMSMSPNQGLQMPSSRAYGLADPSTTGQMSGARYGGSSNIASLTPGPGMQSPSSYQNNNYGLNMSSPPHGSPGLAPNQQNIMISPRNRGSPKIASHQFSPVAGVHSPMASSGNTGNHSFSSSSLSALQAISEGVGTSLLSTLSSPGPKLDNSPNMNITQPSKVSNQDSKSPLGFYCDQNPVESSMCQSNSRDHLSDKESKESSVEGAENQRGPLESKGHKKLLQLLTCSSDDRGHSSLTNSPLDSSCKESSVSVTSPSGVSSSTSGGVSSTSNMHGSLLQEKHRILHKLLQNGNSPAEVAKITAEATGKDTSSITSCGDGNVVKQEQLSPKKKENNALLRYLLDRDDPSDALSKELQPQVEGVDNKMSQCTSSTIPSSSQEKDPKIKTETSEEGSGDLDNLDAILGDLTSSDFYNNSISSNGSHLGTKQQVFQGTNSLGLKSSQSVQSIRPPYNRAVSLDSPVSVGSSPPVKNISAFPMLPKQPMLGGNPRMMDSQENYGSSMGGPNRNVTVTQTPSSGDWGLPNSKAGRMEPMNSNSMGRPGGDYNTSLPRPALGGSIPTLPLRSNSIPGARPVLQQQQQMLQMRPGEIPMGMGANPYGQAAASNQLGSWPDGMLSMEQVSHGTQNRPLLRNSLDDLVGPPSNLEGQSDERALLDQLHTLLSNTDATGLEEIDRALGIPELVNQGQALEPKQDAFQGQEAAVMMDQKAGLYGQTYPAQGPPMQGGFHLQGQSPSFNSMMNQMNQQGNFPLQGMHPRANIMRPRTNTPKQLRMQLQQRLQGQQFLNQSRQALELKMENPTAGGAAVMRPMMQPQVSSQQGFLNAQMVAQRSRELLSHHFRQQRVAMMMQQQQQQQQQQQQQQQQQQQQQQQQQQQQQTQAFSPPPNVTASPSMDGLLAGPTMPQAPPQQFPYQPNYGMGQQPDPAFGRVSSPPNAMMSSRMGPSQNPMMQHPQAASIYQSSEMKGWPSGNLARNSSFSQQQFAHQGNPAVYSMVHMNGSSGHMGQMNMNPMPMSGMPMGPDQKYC
Sequence of Nuclear receptor subfamily 5 group A member 2 (Homo sapiens) (O00482 whole entry, looked up): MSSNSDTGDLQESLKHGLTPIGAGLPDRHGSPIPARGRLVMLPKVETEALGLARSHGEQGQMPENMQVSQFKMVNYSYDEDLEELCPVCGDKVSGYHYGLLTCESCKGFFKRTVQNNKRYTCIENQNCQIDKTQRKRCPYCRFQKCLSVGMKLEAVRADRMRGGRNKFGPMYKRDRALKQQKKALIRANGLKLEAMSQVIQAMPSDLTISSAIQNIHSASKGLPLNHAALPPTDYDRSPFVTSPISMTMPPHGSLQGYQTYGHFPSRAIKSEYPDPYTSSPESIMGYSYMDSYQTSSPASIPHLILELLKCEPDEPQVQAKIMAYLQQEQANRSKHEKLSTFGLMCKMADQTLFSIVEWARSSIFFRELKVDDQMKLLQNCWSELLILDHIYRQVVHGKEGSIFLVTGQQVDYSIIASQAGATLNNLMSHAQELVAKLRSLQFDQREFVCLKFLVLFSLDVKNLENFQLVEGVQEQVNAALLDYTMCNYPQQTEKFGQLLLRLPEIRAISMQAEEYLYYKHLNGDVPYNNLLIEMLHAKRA

| Structure (SMILES) | inhibition [1] | inhibition [2] | inhibition [3] | inhibition [4] | inhibition [5] | inhibition [6] | inhibition [7] | inhibition [8] |
| --- | --- | --- | --- | --- | --- | --- | --- | --- |
| COc1cc(NS(C)(=O)=O)ccc1Nc1c2ccccc2nc2ccccc12 | 63.6% (active) | -6.87% | 61.1% (active) | -3.17% | 46.6% (active) | 108% (active) | 52% (active) | 78.8% (active) |
| O=C(Nc1ccc(N2CCN(C(=O)c3ccccc3)CC2)cc1)c1ccc2c(c1)OCO2 | 36.9% | 66.7% (active) | 37.4% | 57.1% (active) | 50.2% (active) | 64% (active) | 73.8% (active) | 70.5% (active) |
| CN(Cc1cnc2nc(N)nc(N)c2n1)c1ccc(C(=O)NC(CCC(=O)O)C(=O)O)c2ccccc12 (stereo not drawn) | 63.8% (active) | 15% | 68% (active) | 13.2% | 77.9% (active) | 45.5% (active) | 47.6% (active) | 12.9% |
| CC(=O)N(/N=C1\Sc2ccccc2C1=O)c1ccc(C)cc1C | 54.1% (active) | 37.7% (active) | 2.03% | 25.4% (active) | -1.06% | 11.9% | 48.8% (active) | -16.6% |
| COc1ccc2[nH]c3c(C)c4ccncc4c(C)c3c2c1 | -29% | 53.7% (active) | 24.4% | 52.5% (active) | 60.9% (active) | 67.1% (active) | 68.7% (active) | 72.1% (active) |
| COc1ccc(-[n+]2c(C)cc(/C=C3\Sc4ccccc4N3C)cc2C)cc1 | 74.4% (active) | 83.5% (active) | 47.5% (active) | 78.8% (active) | 74.5% (active) | 106% (active) | 90% (active) | 87.4% (active) |
| CN(Cc1cnc2nc(N)nc(N)c2n1)c1ccc(C(=O)NC(CCC(=O)O)C(=O)O)cc1 (stereo not drawn) | 66.2% (active) | 22% | 52.3% (active) | 10.5% | 76.1% (active) | 50.5% (active) | 46.2% (active) | 19.9% |
| O=C(N/N=C/c1sc(N2CCOCC2)nc1-c1ccccc1)c1cccc(S(=O)(=O)N2CCOCC2)c1 | 38.1% | 46.1% (active) | 43.6% | 61.9% (active) | 69.9% (active) | 100% (active) | 85.7% (active) | 87.4% (active) |
| O=C1[C@@H]2Cc3c([nH]c4ccccc34)C(c3ccc([N+](=O)[O-])cc3)N2C(=O)CN1C1CC1 (stereo partly drawn) | 63.7% (active) | 64% (active) | 62.3% (active) | 62.6% (active) | 60.7% (active) | 67.9% (active) | 71.4% (active) | 75.7% (active) |
| O=C1C(Nc2ccc(O)cc2)=C/C(=N/S(=O)(=O)c2cccs2)c2ccccc21 | 85.2% (active) | 72% (active) | 29.5% | 68% (active) | 79.7% (active) | 101% (active) | 87.6% (active) | 95.2% (active) |
| NS(=O)(=O)c1ccc(NC(=O)/C=C/c2ccc3c(c2)OCO3)cc1 | 10.8% | 53.6% (active) | 17.1% | 52% (active) | 47% (active) | 61.7% (active) | 62.2% (active) | 66.2% (active) |
| C=C1C(=O)c2sccc2C(c2ccc(OC)c(OC)c2)C1COC(C)=O (stereo not drawn) | 67.7% (active) | 59% (active) | 6.09% | 58.4% (active) | 69.8% (active) | 95.4% (active) | 92.8% (active) | 82.4% (active) |
| CCOc1ccc(-n2c(-c3ccc(OC)cc3)c[n+]3c2CCCCC3)cc1 | 46.6% (active) | 67.5% (active) | 36.2% | 63.9% (active) | 52.9% (active) | 109% (active) | 83.9% (active) | 90.3% (active) |
| S=C(NN=C(c1ccccc1)c1ccccn1)N(Cc1ccccn1)Cc1ccccn1 | 84% (active) | 87.2% (active) | 85% (active) | 89.7% (active) | 91% (active) | 105% (active) | 96.4% (active) | 77.2% (active) |
| CCCc1nc2c(=O)n(C)c(=O)nc-2n(C)n1 | 70.5% (active) | 66.6% (active) | 18.4% | 64% (active) | 56.5% (active) | 68.8% (active) | 72.8% (active) | 73.5% (active) |
| N=C1C=CC(=C(c2ccc(N)cc2)c2ccc(N)cc2)C=C1 | 56.2% (active) | 60% (active) | 45.2% | 45.9% (active) | 54.9% (active) | 110% (active) | 85.2% (active) | 88.5% (active) |
